Active and inactive are the calls of the source.
Key:
[1] = test system: Plasmodium falciparum Sir2 (PF13_0152, Sir2A); experiment: pfSir2 binders on small-molecule microarrays, primary screen, biochemical, small-molecule microarray, 635 nm fluorescence (AID 1098); conditions: small-molecule microarray binding, fluorescence 635 nm; higher = more signal;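 also: score merges spot fluorescence intensity with its signal-to-noise ratio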
[2] = small-molecule microarray binders of probe aDKK1, primary screen, biochemical, biotinylated probe, 635/667 nm fluorescence (AID 1099); conditions: higher = more signal;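 also: score merges 667nm spot fluorescence with signal to noise across triplicate slides; reference of the scale not given here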
[3] = small-molecule microarray binders of probe aCHRDL2, primary screen, biochemical, biotinylated probe, 635/667 nm fluorescence (AID 1100); conditions: higher = more signal
[4] = splicing luciferase reporter signal modulators, primary screen, spliceosome inhibition project, cell-based, HEK293, splice +/- reporter (AID 1101); conditions: luminescence, 24 h, higher = more signal, called active from +8 up or from −8 down;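 also: HEK293 cells carrying a splicing-competent luciferase reporter gene; test concentration not given here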
[5] = biological target: Fibroblast growth factor 10 (Homo sapiens) (UniProt O15520); experiment: FGF10 binders on small-molecule microarrays, primary screen, biochemical, small-molecule microarray, 635 nm fluorescence (AID 1102); conditions: FGF10 binding, fluorescence 635 nm, higher = more signal
[6] = test system: glycogen synthase kinase-3 (GSK3A per assay name; protocol says GSK3B); experiment: GSK3 binders on small-molecule microarrays, primary screen, biochemical, small-molecule microarray, 635 nm fluorescence, GSK3A (AID 1103); conditions: small-molecule microarray binding, fluorescence 635 nm; higher = more signal; also: the record names both GSK3A and GSK3B
[7] = biological target: Epidermal growth factor receptor (Homo sapiens) (UniProt P00533); experiment: EGFR binders on small-molecule microarrays, primary screen, biochemical, small-molecule microarray, 635 nm fluorescence (AID 1104); conditions: EGFR binding, higher = more signal;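 also: score merges 667 nm emission intensity with spot signal to noise over triplicate slides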
[8] = biological target: Follistatin-related protein 3 (Homo sapiens) (UniProt O95633); experiment: FSTL3 binders on small-molecule microarrays, primary screen, biochemical, small-molecule microarray, 635 nm fluorescence (AID 1105); conditions: FSTL3 binding, higher = more signal;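 also: score merges emission near 667 nm and signal to noise per printed spot across three slides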
[9] = biological target: Dickkopf-related protein 1 (Homo sapiens) (UniProt O94907); experiment: DKK1 binders on small-molecule microarrays, primary screen, biochemical, small-molecule microarray, 635 nm fluorescence scan (AID 1106); conditions: DKK1 binding, higher = more signal;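 also: score merges emission near 667 nm with signal to noise over three replicate slides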
[10] = test system: Inhibin beta A chain (activin A); experiment: INHBA (activin A) binders on microarrays, primary screen, biochemical, small-molecule microarray, 635 nm fluorescence scan (AID 1107); conditions: small-molecule microarray binding, higher = more signal;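 also: mouse activin A protein probed at 4.33 µg/mL on printed slides; score merges bound-protein fluorescence near 667 nm with spot signal-to-noise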

Fibroblast growth factor 10 (Homo sapiens), sequence (O15520 whole entry, looked up): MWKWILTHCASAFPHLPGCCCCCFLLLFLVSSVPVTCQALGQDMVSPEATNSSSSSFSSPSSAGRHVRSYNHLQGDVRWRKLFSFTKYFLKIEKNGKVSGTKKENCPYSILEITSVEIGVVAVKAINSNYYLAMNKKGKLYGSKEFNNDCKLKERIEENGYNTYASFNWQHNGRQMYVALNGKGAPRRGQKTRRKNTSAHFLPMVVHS
Epidermal growth factor receptor (Homo sapiens), sequence (P00533 whole entry, looked up): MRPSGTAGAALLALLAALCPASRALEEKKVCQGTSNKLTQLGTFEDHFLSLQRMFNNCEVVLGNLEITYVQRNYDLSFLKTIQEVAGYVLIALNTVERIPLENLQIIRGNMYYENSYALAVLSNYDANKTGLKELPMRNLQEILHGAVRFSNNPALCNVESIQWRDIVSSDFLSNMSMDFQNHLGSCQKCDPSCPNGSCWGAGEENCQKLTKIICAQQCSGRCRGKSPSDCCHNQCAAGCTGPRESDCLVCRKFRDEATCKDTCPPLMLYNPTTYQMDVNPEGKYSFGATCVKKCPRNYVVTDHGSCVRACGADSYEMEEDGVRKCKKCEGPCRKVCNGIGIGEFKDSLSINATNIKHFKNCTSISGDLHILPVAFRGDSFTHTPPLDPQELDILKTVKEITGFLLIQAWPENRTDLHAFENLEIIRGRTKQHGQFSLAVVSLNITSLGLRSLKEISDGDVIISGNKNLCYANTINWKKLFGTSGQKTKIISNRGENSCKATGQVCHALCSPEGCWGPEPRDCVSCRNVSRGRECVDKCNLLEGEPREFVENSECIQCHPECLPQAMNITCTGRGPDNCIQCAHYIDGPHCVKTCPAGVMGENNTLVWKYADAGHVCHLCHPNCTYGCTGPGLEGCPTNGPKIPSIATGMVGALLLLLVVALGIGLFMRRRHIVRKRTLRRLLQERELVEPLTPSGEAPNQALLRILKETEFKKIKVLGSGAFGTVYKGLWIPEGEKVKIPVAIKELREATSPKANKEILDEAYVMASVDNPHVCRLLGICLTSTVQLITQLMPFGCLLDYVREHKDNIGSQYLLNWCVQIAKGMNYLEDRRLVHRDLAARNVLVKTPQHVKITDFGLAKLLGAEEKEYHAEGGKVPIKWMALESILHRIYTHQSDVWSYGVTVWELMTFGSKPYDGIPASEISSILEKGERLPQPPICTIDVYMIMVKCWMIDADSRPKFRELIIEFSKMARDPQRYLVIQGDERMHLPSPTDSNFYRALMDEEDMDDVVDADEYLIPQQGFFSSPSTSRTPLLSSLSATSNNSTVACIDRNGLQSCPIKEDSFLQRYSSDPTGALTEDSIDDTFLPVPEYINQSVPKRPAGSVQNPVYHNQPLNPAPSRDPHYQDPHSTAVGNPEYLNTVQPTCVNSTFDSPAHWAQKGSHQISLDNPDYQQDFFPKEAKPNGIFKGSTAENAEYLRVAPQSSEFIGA
Dickkopf-related protein 1 (Homo sapiens), sequence (O94907 whole entry, looked up): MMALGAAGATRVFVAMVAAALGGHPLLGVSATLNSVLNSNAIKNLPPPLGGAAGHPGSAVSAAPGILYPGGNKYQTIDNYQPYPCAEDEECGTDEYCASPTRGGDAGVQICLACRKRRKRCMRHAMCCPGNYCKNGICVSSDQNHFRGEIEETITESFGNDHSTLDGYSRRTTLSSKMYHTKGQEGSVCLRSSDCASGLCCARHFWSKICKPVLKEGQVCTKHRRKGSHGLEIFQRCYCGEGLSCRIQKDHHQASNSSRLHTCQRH
Follistatin-related protein 3 (Homo sapiens), sequence (O95633 whole entry, looked up): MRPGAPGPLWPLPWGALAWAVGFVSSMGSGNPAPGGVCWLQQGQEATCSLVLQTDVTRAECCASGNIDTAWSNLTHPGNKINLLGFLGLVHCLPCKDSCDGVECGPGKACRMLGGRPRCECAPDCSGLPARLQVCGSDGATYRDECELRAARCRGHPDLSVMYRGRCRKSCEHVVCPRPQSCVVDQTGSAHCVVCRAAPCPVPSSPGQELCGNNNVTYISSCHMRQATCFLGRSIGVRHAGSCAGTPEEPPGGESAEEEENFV

Structure (SMILES) | composite z-score [1] | composite z-score [2] | composite z-score [3] | z-score [4] | composite z-score [5] | composite z-score [6] | composite z-score [7] | composite z-score [8] | composite z-score [9] | composite z-score [10]
COCCOC(=O)N1C(=O)[C@@]2(c3cc(C#CCC(C(=O)OC)C(=O)OC)ccc31)[C@H](C(=O)N1CCCCCCC1)[C@H]1C(=O)O[C@H](c3ccccc3)[C@H](c3ccccc3)N1[C@@H]2c1ccc(O)cc1 | 1.36 | 1.7 | 1.41 | 0.0931 (inactive) | 1.2 | 1.3 | 0.783 | 1.45 | 1.07 | 1.63
COC(=O)[C@@]1(Cc2ccc(F)cc2)[C@H]2c3cc(C(=O)N(C)C)n(CCSCCO)c3C[C@H]2CN1C(=O)c1ccccc1 | 0.74 | 0.983 | 1.02 | -1.22 (inactive) | 0.438 | 0.266 | 0.168 | 0.322 | -0.0642 | 0.655
CCOC(=O)C1=CCC(c2cccc(Cl)c2)O1 (stereo not given) | 0.355 | 0.14 | -0.0411 | -1.29 (inactive) | 0.235 | 0.0617 | -0.62 | -0.275 | -0.504 | 0.154
CC(C)(C)OC(=O)CC[C@]1(C(=O)N2CCCCC2)N=C(c2ccc(OCCCO)cc2)O[C@H]1c1ccccc1CN=[N+]=[N-] | 1.68 | 0.978 | 0.92 | -3.65 (inactive) | 1.42 | 1.3 | 0.604 | 1.41 | 0.414 | 1.21
COCCCNC(=O)[C@@]1(Cc2ccccc2I)c2ccccc2C(=O)N(Cc2ccccc2Cl)[C@H]1c1ccc(CO)cc1 | 0.506 | 0.0418 | -0.261 | -0.964 (inactive) | -0.0568 | 0.575 | -0.0316 | 0.3 | 0.186 | 0.712
OCCCC1=CC(c2cccs2)N(Cc2cccc(OC(F)(F)F)c2)CC1 (stereo not given) | 1.32 | -0.14 | -0.138 | -0.733 (inactive) | -0.566 | -0.729 | -0.547 | -0.537 | -0.015 | 0.756
COCCOC(=O)N1C(=O)[C@@]2(c3cc(C#Cc4ccc(OC)cc4)ccc31)[C@H](C(=O)N1CCc3cc(OC)c(OC)cc3C1)[C@H]1C(=O)O[C@H](c3ccccc3)[C@H](c3ccccc3)N1[C@@H]2c1ccc(O)cc1 | 0.404 | -0.0986 | -0.107 | -0.318 (inactive) | 1.06 | 1.21 | 0.465 | 0.649 | 0.644 | 0.837
COCCOC(=O)N1C(=O)[C@@]2(c3cc(C#CCCO)ccc31)[C@H](C(=O)NC[C@H](O)c1ccccc1)[C@H]1C(=O)O[C@H](c3ccccc3)[C@H](c3ccccc3)N1[C@@H]2c1ccccc1OCCO | 0.506 | 0.437 | 0.426 | -0.183 (inactive) | 1.32 | 1.33 | 0.938 | 1.41 | 1.06 | 0.95
COc1ccc([Si](C)(C)[C@H]2[C@H](CCn3cc(CCO)nn3)O[C@@]3(C(=O)N(Cc4cccc(N5C(=O)c6cccc7cccc5c67)c4)c4ccccc43)[C@@H]2C)cc1 | 1.23 | -0.0314 | -0.567 | -1.61 (inactive) | 1.27 | 0.719 | 0.268 | 0.81 | 0.848 | -0.427
CC1=C2[C@@H](CCc3ccccc3)OB(O)C[C@@H]2[C@@H]2C(=O)C=CC(=O)[C@@H]2C1 | 0.338 | -0.102 | -0.48 | 3.33 (inactive) | 1.28 | 0.612 | 0.309 | 0.853 | 0.636 | 0.729
C[C@H]1NC(=O)C([C@@H](C)OCc2ccccc2)NC(=O)[C@@]23C(=O)N[C@@H](Cc4ccccc4)C2[C@H](C)[C@@]2(C)O[C@H]2C3/C=C/CC/C=C/CNC1=O (stereo not given in full) | -0.0404 | 0.0094 | -0.298 | -1.39 (inactive) | 0.365 | -0.248 | 0.279 | 0.575 | 0.506 | 1.42
COc1cccc(C)c1NC(=O)O[C@H]1[C@H](OC(=O)Nc2ccccc2)[C@H](OC(=O)Nc2ccccc2)[C@@H](OC)O[C@@H]1CO | 1.1 | 0.245 | 0.708 | 0.419 (inactive) | 0.96 | 0.0861 | -0.0372 | 0.367 | -0.294 | 0.179
[N-]=[N+]=NCc1ccccc1C[C@@]1(C(=O)NCCN2CCOCC2)N=C(c2ccc(OCCCO)cc2)O[C@@H]1c1ccccc1CN=[N+]=[N-] | 0.668 | 0.914 | 0.491 | 0.139 (inactive) | 1.15 | 0.602 | 0.244 | 1.29 | 0.855 | 0.817
O=C1NC(=O)C2C1C=CC(C(O)CCc1ccccc1)N2Nc1ccccn1 (stereo not given) | 0.539 | 0.673 | 0.778 | -0.735 (inactive) | 0.165 | 0.44 | 0.261 | 0.155 | 0.156 | 0.584
C=C[C@H](C)[C@H](OC(=O)Nc1ccc(SC)cc1)c1ccc(O)c2ccccc12 | 0.454 | -0.579 | -0.121 | -2.12 (inactive) | 0.0716 | -0.266 | -0.0236 | 0.284 | 0.159 | 0.289
O=C1O[C@H](c2ccccc2)[C@H](c2ccccc2)N2[C@H]1[C@@H](C(=O)N1CCCCCCC1)[C@]1(C(=O)Nc3ccccc31)[C@H]2c1ccc(O)cc1 | 2.04 | 2.68 | 1.79 | -0.365 (inactive) | 1.68 | 1.49 | 2 | 1.8 | 2.68 | 2
C=CCOC(=O)[C@@H]1[C@H]2C(=O)O[C@H](c3ccccc3)[C@H](c3ccccc3)N2[C@H](c2ccc(OCCOC(=O)[C@H]3C[C@H]4C(=O)N[C@@H](Cc5ccccc5)C(=O)N4[C@H]3c3cccc(OCCO)c3)cc2)[C@@]12C(=O)Nc1ccc(I)cc12 | 0.921 | 0.141 | -0.0432 | -0.316 (inactive) | 1.24 | 1.32 | 1.01 | 1.14 | 1.13 | 0.967
COc1ccc(C#Cc2ccc3c(c2)[C@]2(C(=O)N3)[C@H](c3ccc(OCCO)cc3)N3[C@H](c4ccccc4)[C@H](c4ccccc4)OC(=O)[C@H]3[C@@H]2C(=O)N2CCN(c3ncccn3)CC2)cc1 | 1.12 | -0.0149 | -0.275 | -0.188 (inactive) | 0.214 | 0.693 | 0.176 | 0.602 | 0.0015 | 0.433
O=C1O[C@@H](c2ccccc2)[C@@H](c2ccccc2)N2[C@@H](c3ccc(O)cc3)[C@]3(C(=O)Nc4ccc(C#CC5=CCCCC5)cc43)[C@@H](C(=O)Nc3nc4ccccc4s3)[C@H]12 | 1.61 | 0.307 | -0.0516 | -0.0881 (inactive) | 1.36 | 1.29 | 0.381 | 1.31 | 1.06 | 1.07
COC(=O)[C@@]1(Cc2ccccc2N=[N+]=[N-])N=C(c2ccc(OCCCO)cc2)O[C@H]1c1ccccc1 | 1.34 | 0.0665 | 0.87 | 2.25 (inactive) | 0.818 | -0.253 | -0.285 | 0.666 | -0.385 | 0.575
CCCCC(=C=CC[C@H](O)c1ccccc1OCCO)C[C@H](O)c1ccccn1 | 1.36 | -0.127 | 0.211 | -0.471 (inactive) | 0.551 | -0.251 | 0.324 | 0.549 | -0.0601 | 1.54
C[C@]12C(=O)N(CCCCCO)[C@@H]3C(=O)N(c4ccc(Cl)cc4)CC=CC31O[C@@H]1/C=C\CCCOC(=O)C12 (stereo not given in full) | 0.677 | -0.131 | 0.557 | -0.0628 (inactive) | -1.21 | -1.82 | -1.22 | -0.934 | -1.19 | -0.0839
CC(C)CCC[C@@H](C)[C@H]1CC[C@@]2(C)C3=C(CC[C@]12C)[C@@]1(C)CC[C@H](OC(=O)c2ccc(N)cc2)C(C)(C)C1CC3 (stereo not given in full) | 0.347 | -0.285 | -0.761 | -0.925 (inactive) | 0.331 | 0.833 | 0.614 | 0.587 | 1.4 | -0.023
CN(C)C(=O)[C@@]1(CCC(=O)OC(C)(C)C)COC(c2ccc(OCCCO)cc2)=N1 | 0.999 | 0.66 | 0.945 | 0.351 (inactive) | 0.625 | -0.459 | -0.785 | -0.326 | -1.19 | 0.279
COC(=O)[C@@]1(Cc2ccc(F)cc2)[C@H]2c3cc(C(=O)N4CCCC4)n(Cc4ccccc4)c3C[C@H]2CN1C(=O)c1ccccc1 | 0.122 | 0.411 | 1.28 | -2.67 (inactive) | 0.674 | 0.376 | 0.231 | 0.761 | -0.401 | 0.628
C=C(C(=O)CC[C@H](OC(=O)c1cccnc1)c1ccc(OCCO)cc1)C(C)C | 1.56 | -0.175 | -0.049 | 1.77 (inactive) | 1.34 | -0.0404 | 0.0365 | 0.721 | -0.17 | 0.958
C=CCNC(=O)[C@@H]1[C@H]2C(=O)O[C@H](c3ccccc3)[C@H](c3ccccc3)N2[C@H](c2ccc(O)cc2)[C@@]12C(=O)Nc1ccc(C#CCCO)cc12 | 1.84 | -0.25 | 0.216 | -0.831 (inactive) | -0.861 | -1.07 | -0.949 | -0.459 | 0.0119 | -0.348
CC(C)(C)OC(=O)CC[C@@]1(C(=O)N2CCCCC2)N=C(c2ccc(OCCCO)cc2)O[C@@H]1c1ccccc1CN=[N+]=[N-] | 1.24 | 0.754 | 0.881 | -2.55 (inactive) | 0.56 | 0.53 | 0.0678 | 1.06 | -0.0065 | 0.534

Source: PubChem BioAssay
